Consider twelve compounds from PubChem BioAssay (NCI).

Compounds without any hit were thinned out: in the full panel of roughly 83,000, 20% have a hit.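 Cell lines were cultured in 96-well plates, exposed to a single compound concentration, and assessed for percent growth 48 hours later.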 Values without a mark were called inactive. Activity calls are given as the source filed them. Rule for the calls: active = growth percent below 10; inactive = the rest.

The experiment has as its system BT-549 breast. In words: NCI-60 one-dose screen, 48 h (100 = growth as untreated, 0 = no growth, -100 = all killed). Particulars: 10 µM unless noted.
Consider `Cc1ccc(-c2csc(NC(=O)CN3CCN(c4cc5c(cc4F)c(=O)c(C(=O)O)cn5C4CC4)CC3)n2)cc1`, for which the growth is 16.2%. Regarding `O=C(Nc1ccc(-c2nc(N3CCOCC3)c3cccn3n2)cc1)Nc1cccnc1`, the growth is -10.2% (active). Next, `CC(=O)OC[C@]12CCC(C)(C)C[C@H]1[C@@]1(O)[C@H](O)C[C@@H]3[C@@]4(C)CCCNC(C)(C)[C@@H]4CC[C@@]3(C)[C@]1(C)CC2`: 111%; `Cn1ccnc1C(=O)C(=O)Nc1ccc(CC(=O)Nc2ccccc2)cc1`: 103%; `O=[N+]([O-])c1ccc(-c2nc(N3CCOCC3)c3c4c(sc3n2)CCCC4)cc1`: 82.3%. Next, `O=C1/C(=C\c2cn(-c3ccccc3)nc2-c2ccc(-c3cccs3)cc2)CCc2ccccc21`: 70%; `Cc1ccc(-c2cc(-c3ccc(Cl)cc3)nc(NC(=O)c3cccnc3)n2)cc1`: 117%. Next, `C[C@@H]1CCC[C@H]1CC(N)C(=O)O` (some centres not stated): 106%; `CSc1nnc(-c2cnn3c2NC(c2ccccc2)C3)n1-c1ccc(C(F)(F)F)cc1` (configuration not stated): 85.7%. For `COc1ccccc1Nc1nc2c(s1)C1=CC[C@H]3[C@@H]4CC[C@H]([C@H](C)CCCC(C)C)[C@@]4(C)CC[C@@H]3[C@@]1(C)CC2`, the growth is 110%.

With `CCOC(=O)c1ccc2[nH]c(O)c(C(=Nc3ccc(N(C)C(=O)CN4CCN(C)CC4)cc3)c3ccccc3)c2c1`, the growth was -75.9% (active).

As for `COc1ccc(-c2nnc(-c3ccc4c(c3)nc(-c3ccncc3)n4C3CCCCC3)o2)cc1`, the growth was 54.6%.
